Pf growth 48h – Primary qHTS for delayed death inhibitors of the malarial parasite plastid, 48 hour incubation. hit rate 5.9% among 310,000. Potency, µM (highest dose often 28.7 µM), for inactives: at the top dose activity change, negative = inhibition, hits mostly inhibitors. P. falciparum luciferase growth in erythrocytes, 48 h; also: potency is read from the fitted curve at half-maximal effect; % is scaled to controls: 0 for no effect and ±100 for the full control effect
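Erythrocytes infected with P. falciparum carrying an integrated firefly luciferase reporter (2% hematocrit, 0.1% parasitemia final) were exposed to compounds in RPMI 1640 with 0.5% Albumax at 37 C, 5% CO2. Growth inhibition was scored as reduced luminescence.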
CHX counter – Cycloheximide Counterscreen for Small Molecule Inhibitors of Shiga Toxin. cell reporter, cycloheximide protein synthesis inhibition counterscreen. max response, %. hit rate 12% among 300,000. AID 2314, 2010; in the data active = max response mostly above about 13%, no sharp cut-off; inactive = mostly below about 14%; also: read at 38.3 µM for the half of the compounds with a filed dose; 0% is about no effect
Shiga toxin inh – A qHTS for Small Molecule Inhibitors of Shiga Toxin; Vero cells, Shiga toxin protein synthesis inhibition reporter; inhibition, % at 38.7 µM; AID 2315, 2010; hit rate 9.2% among 290,000; in the data active = inhibition mostly above about 28%, no sharp cut-off; inactive = mostly below about 43%; also: 0% is about no effect
Pf growth 96h – Primary qHTS for delayed death inhibitors of the malarial parasite plastid, 96 hour incubation | P. falciparum luciferase reporter growth, 96 h | Potency, µM (top dose mostly 28.7 µM), for the others: top-dose activity change, negative = inhibition, actives largely listed as inhibitors | hit rate 6.9% among 320,000; also: potency is read from the fitted curve at half-maximal effect; % is scaled to controls: 0 for no effect and ±100 for the full control effect
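Readout is luminescence from an integrated firefly luciferase in P. falciparum. Red cells, 2% hematocrit and 0.05% parasitemia final, were cultured with compound through two parasite generations (96 hours) at 37 C, 5% CO2.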
NS1 inh – qHTS Assay for Inhibitors of Influenza NS1 Protein Function. AID 2326, 2010. hit rate 0.4% among 270,000. Potency, µM (series often up to 46.1 µM), inactives show at the highest dose activity, positive = more growth; calls by dose curve; also: potency is read from the fitted curve at half-maximal effect; actives are rising curves; nearly all actives have a fitted effect of over 50% in size
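Read-out: OD600 growth recovery of NS1-expressing budding yeast. Cells grown overnight at 30C in -URA glucose medium, washed, resuspended and diluted 1:100 in 2% galactose assay medium, pH 6.0. Same strain lacking NS1 served as positive control.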
Giardia FBPA inh – qHTS Assay for Inhibitors of Fructose-1,6-bisphosphate Aldolase from Giardia Lamblia; purified Giardia FBPA; A8B2U2; hit rate 0.71% among 290,000; Potency, µM (doses to about 59.6 µM), inactives show top-dose activity, negative = inhibition, usual class: inhibitors; also: potency is read from the fitted curve at half-maximal effect; % is scaled to controls: 0 for no effect and ±100 for the full control effect; nearly all actives have a fitted effect of over 55% in size
Target sequence (A8B2U2 whole entry, looked up): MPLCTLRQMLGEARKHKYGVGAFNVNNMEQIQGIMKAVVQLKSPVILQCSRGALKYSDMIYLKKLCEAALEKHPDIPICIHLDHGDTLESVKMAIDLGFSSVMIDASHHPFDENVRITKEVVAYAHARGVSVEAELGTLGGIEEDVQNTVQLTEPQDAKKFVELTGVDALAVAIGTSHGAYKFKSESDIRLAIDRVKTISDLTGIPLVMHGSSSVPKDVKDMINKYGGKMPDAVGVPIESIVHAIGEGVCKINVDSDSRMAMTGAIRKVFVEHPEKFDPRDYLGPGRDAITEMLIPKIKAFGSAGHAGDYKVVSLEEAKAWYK
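Giardia FBPA (40 nM reagent) was preincubated 10 min at RT with compound (up to 57.5 uM final), then substrate plus GAPDH/TPI/NAD/arsenate coupling system with diaphorase/resazurin was added; resorufin fluorescence (525/598 nm) was read after 20 min.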
Active calls of the source: *; ? = inconclusive; / = not tested or not shown. Only some compounds are listed: those with a hit (about 21% of all), similar ones and a draw of the others. Unless noted, calls follow the shape of the dose curve; as a rule, active = well fitted curve in the direction sought with a large enough effect; inconclusive = small, poorly fitted or top-dose-only effect, or another doubt; inactive = no such curve, though single readings can be large; an effect the other way counts as inactive or inconclusive.

SMILES	Pf growth 48h	CHX counter	Shiga toxin inh	Pf growth 96h	NS1 inh	Giardia FBPA inh
O=C(CSc1ccc(-c2cccs2)nn1)N1CCCCC1	99%	46*	52*	-29%	3%	6%
N#CCC(=O)N/N=C\c1ccc(OC/C=C/c2ccccc2)cc1	32%	27*	30	60%	-2%	-4%
COc1cc([C@@H]2CC=C(C(=O)O)[C@H](c3ccc(F)cc3)N2S(=O)(=O)c2ccc(C)cc2)cc(OC)c1OC	3.3µM*	/	/	1.9µM*	/	/
CCOc1nc(NCCO)nc(NCCC2=CCCCC2)n1	?	2	-25	8.3µM*	0%	0%
CCOC(=O)Cc1csc(NC(=S)NC(=O)c2cc(OC)cc(OC)c2)n1	19%	2	-9	-28%	0%	-20%
CC(C)(C)C(Cn1ccnc1)NC(=O)c1ccc2nc(C3CC3)oc2c1 (configuration not stated)	?	8	33	?	-3%	/
COc1ccc(CNC(=O)CN2CCC(NC(=O)c3ccc(OC)cc3)CC2)cc1	-8%	-3	36	0%	0%	12%
COc1ccccc1N1CCN(S(=O)(=O)c2cc(C)sc2C)CC1	/	-5	-14	4.7µM*	-7%	1%
CCNc1nc(NCC)nc(N/N=C/c2ccc(OC)cc2)n1	?	6	2	-10%	-2%	7%
CCCN(CCC)S(=O)(=O)c1cc(Br)cc2c1N(C(=O)CC)CC2	1µM*	1	-2	?	-105%	-26%
O=C(CNC(=O)c1ccco1)N/N=C/c1ccc(O)c([N+](=O)[O-])c1	3%	-4	14	50%	-1%	-8%
COc1ccccc1NC(=O)/C=C1\NC(=O)CS1	20%	45	84	12%	0%	0%
Cc1cc(C)c(C(=O)N2CCCC(Nc3ccc(F)cc3)C2)o1 (configuration not stated)	-2%	3	-11	-2%	-3%	-8%
COCCn1c(=O)[nH]c2cc(C(=O)OC)ccc2c1=O	42%	1	-4	?	2%	5%
COc1ccc(C(=O)Cn2cnc3ccccc3c2=O)cc1	79%	41*	89*	131%	-44%	7%
COc1cc(C2=Nc3ccc(Br)cc3C(c3ccccc3)N2CC(=O)NN)cc(OC)c1OC (configuration not stated)	8.3µM*	-1	8	?	18%	5%
Fc1ccccc1CSc1nc2ccccc2[nH]1	/	54*	86*	237%	-79%	-2%
CCOC(=O)c1c(C)[nH]c(N=Nc2ccccc2Cl)c1C	?	65*	97*	17%	-52%	-23%
O=C(NC(=S)Nc1ccc(-c2ccc(CO)o2)cc1)c1cccs1	144%	46*	67*	19%	/	-14%
Cc1cccc(-n2c(-c3ccco3)nc3nc4ccccc4nc32)c1	1%	-1	-8	-7%	10%	7%
N[C@@H](CCCCNC(=O)CCCC[C@@H]1SC[C@H]2NC(=O)N[C@H]12)C(=O)O	/	11	18	/	/	-15%
Cc1cccc(-n2ccnc2SCC(=O)Nc2cc(C)on2)c1	-22%	5	4	10µM*	4%	0%
CC1CCN(S(=O)(=O)c2ccc(F)c(C(=O)O)c2)CC1	?	-4	-10	-25%	0%	?
Cc1cc(C(=O)COc2ccccc2[N+](=O)[O-])c(C)n1C1CC1	41%	28*	65*	10%	/	-5%
COc1ccc(NC(=O)CSc2nccn2Cc2ccco2)c(OC)c1	34%	25*	44*	87%	-1%	-8%
SMILES	Pf growth 48h	CHX counter	Shiga toxin inh	Pf growth 96h	NS1 inh	Giardia FBPA inh
CCOc1cnc(-c2ccc(Cl)cc2)o1	58%	39*	86*	46%	11%	-3%
CCC(C)(C)NC(=O)CN(Cc1ccc(F)cc1)C(=O)CCC(=O)Nc1ccccn1	15%	4	-1	4%	-15%	4%
Cc1ccc(OCC(=O)N2CCOCC2)cc1C	43%	31*	44*	33%	-2%	5%
Cc1nn(-c2ccccc2)c(C)c1NC(=O)COC(=O)c1ccc(Cl)c(S(N)(=O)=O)c1	3%	/	/	3%	/	/
CC(c1nccs1)N(C)C(=O)CCc1nnc(-c2ccc(-c3ccccc3)cc2)o1 (configuration not stated)	?	26*	28	1%	2%	-1%
CCn1c(=N)n(CC(O)COc2cccc(C)c2)c2ccccc21 (configuration not stated)	?	-5	1	?	3%	1%
Cn1c(SCc2nc3ccccc3[nH]2)nnc1-c1cccnc1	8%	14	31	1.9µM*	12%	-16%
CCOc1ccc(-n2nc3ccc(NC(=O)CC)cc3n2)cc1	49%	31*	55*	70%	-2%	-11%
O=C(Nc1ccccc1N1CCCCC1)c1ccc([N+](=O)[O-])o1	10µM*	/	/	8.3µM*	/	/
COc1cccc(NC(=O)c2cncs2)c1	39%	1	-6	-16%	-2%	3%
Nc1ccccc1SC1CC(=O)N(c2ccc3c(c2)OCCO3)C1=O (configuration not stated)	39%	38*	69*	50%	3%	2%
CC(C)OC(=O)c1ccc(OC(=O)c2cccnc2)cc1	21%	12*	13	/	-10%	2%
C[C@@H]1C(=O)CC2C(C)(C)CCC[C@]2(C)[C@@]1(O)CCc1ccoc1 (some centres not stated)	/	/	/	/	/	-7%
CCOC(=O)c1c(C)[nH]c(C)c1S(=O)(=O)NCc1cc(C)ccc1C	-2%	2	-2	13%	9%	1%
CCOC(=O)Cn1nc(-c2ccc(Cl)cc2)ccc1=O	12%	11	-8	9.3µM*	-11%	3%
Cc1cc(C)c(C(=O)N(C)C2CCCN(Cc3ccccc3F)C2)o1 (configuration not stated)	?	-2	-2	-27%	3%	/
CCCCCCSc1cccc(-c2nc3ccc(C)cn3c2NC2CCCCC2)c1	9.3µM*	/	/	5.2µM*	/	/
O=C(c1ccco1)N1CCC2(CCCN(c3ccccc3)C2)CC1	/	/	/	/	/	-7%
CCCCNC(=S)N(C)/N=C/c1c(F)c(F)c(F)c(F)c1F	-4%	-1	-8	-4%	-1%	0%
CCNC(=S)N/N=C/c1ccco1	/	-2	-16	?	6%	?
Cc1cc(C)[n+](C)n1CC(O)Cn1c2ccccc2c2ccccc21 (configuration not stated)	0.59µM*	-1	19	21%	/	4%
Cc1ccc(Cn2cc(/C=C/C(=O)O)c(-c3ccccc3)n2)cc1	14%	-2	-18	41%	-48%	9%
Cc1cccc(OC(C)C(=O)Nc2ccccc2C(=O)N2CCCCC2)c1 (configuration not stated)	-14%	-7	13	-6%	10%	/
